Measured values reported in publication PMC5540273 (PLoS ONE, 2017).

How the values were obtained:
Conditions in all cases: concentration: 1 μM, replicates: in singlicate; n = 1
MEK5 = tested on: T1, MEK5
T1 construct: gene MAP2K5

MEK6 = tested on: T2, MEK6
T2 construct: gene MAP2K6

MELK = tested on: MELK
MERTK = tested on: MERTK
MET = tested on: MET
MINK = tested on: T3, MINK
T3 construct: gene MINK1

MKK7 = tested on: MKK7
MKNK1 = tested on: MKNK1
MKNK2 = tested on: MKNK2
MLCK = tested on: T4, MLCK
T4 construct: gene MYLK3

MLK1 = tested on: T5, MLK1
T5 construct: gene MAP3K9

MLK2 = tested on: MLK2
MLK3 = tested on: MLK3
MRCKA = tested on: MRCKA
MRCKB = tested on: T6, MRCKB
T6 construct: gene CDC42BPB

MST1R = tested on: MST1R
MST1 = tested on: T7, MST1
T7 construct: gene STK4

MST2 = tested on: T8, MST2
T8 construct: gene STK3

MST3 = tested on: T9, MST3
T9 construct: gene STK24

MST4 = tested on: MST4
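Further: KINOMEscan kinase panel screen.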

| Compound | %Inh (MEK5) | %Inh (MEK6) | %Inh (MELK) | %Inh (MERTK) | %Inh (MET) | %Inh (MINK) | %Inh (MKK7) | %Inh (MKNK1) | %Inh (MKNK2) | %Inh (MLCK) | %Inh (MLK1) | %Inh (MLK2) | %Inh (MLK3) | %Inh (MRCKA) | %Inh (MRCKB) | %Inh (MST1R) | %Inh (MST1) | %Inh (MST2) | %Inh (MST3) | %Inh (MST4) |
| --- | --- | --- | --- | --- | --- | --- | --- | --- | --- | --- | --- | --- | --- | --- | --- | --- | --- | --- | --- | --- |
| COc1cccc(-c2ccc3c(NC(=O)C4CC4)n[nH]c3n2)c1 [SB-710903] | 61% | 0% | 0% | 38% | 28% | 76% | 0% | 32% | 21% | 47% | 19% | 0% | 0% | 21% | 0% | 29% | 3% | 0% | 0% | 0% |
| CN(C)Cc1ccc(-c2ccc3c(Nc4ccc(Oc5ccccn5)cc4)ccnc3c2)o1 [GW567148] | 100% | 0% | 0% | 38% | 12% | 36% | 0% | 0% | 38% | 0% | 0% | 0% | 1% | 0% | 0% | 41% | 14% | 0% | 0% | 0% |
| CC(=O)N1CCN(c2ccc(Nc3nccc(-c4sc(C(C)C)nc4-c4cccc(NS(=O)(=O)c5cccc(Cl)c5)c4)n3)cn2)CC1 [GSK1660437] | 99.8% | 0% | 57% | 44% | 0% | 18% | 0% | 7% | 51% | 0% | 33% | 33% | 46% | 0% | 0% | 15% | 4% | 0% | 6% | 1% |
| CCS(=O)(=O)c1ccc(OC)c(Nc2nccc(-c3c(-c4cccc(NC(=O)c5c(F)cccc5F)c4)nn4ncccc34)n2)c1 [GSK326180] | 99.6% | 0% | 0% | 9% | 2% | 0% | 14% | 3% | 12% | 0% | 0% | 0% | 0% | 24% | 11% | 0% | 21% | 28% | 0% | 0% |
| FC(F)(F)c1ccc(/C=C/c2cncnc2Nc2ccc3[nH]c(Cc4ccccc4)nc3c2)cc1 [GW709199] | 32% | 0% | 0% | 4% | 16% | 1% | 0% | 0% | 0% | 0% | 19% | 11% | 1% | 31% | 26% | 0% | 2% | 0% | 0% | 0% |
| Cc1ccc(C(=O)Nc2ccc(Nc3ccnc4cc(-c5nccs5)ccc34)cc2O)cc1.Cl [GW494702] | 99.9% | 0% | 1% | 24% | 0% | 47% | 0% | 22% | 8% | 12% | 0% | 0% | 0% | 1% | 0% | 34% | 0% | 5% | 3% | 0% |
| COc1cc(Nc2nccc(-c3c(-c4cccc(NC(=O)c5c(F)cccc5F)c4)nn4ncccc34)n2)cc(OC)c1OC [GSK327238] | 99.9% | 51% | 31% | 90.2% | 79% | 44% | 0% | 5% | 5% | 47% | 9% | 39% | 50% | 100% | 98.9% | 79% | 96.6% | 92.1% | 64% | 42% |
| Cl.Cl.NCC(NC(=O)c1cc(-c2ccccc2)c(-c2ccnc3[nH]ccc23)s1)c1ccccc1 (stereo not shown) [GSK1321561] | 19% | 6% | 37% | 44% | 3% | 90.7% | 17% | 20% | 19% | 40% | 0% | 23% | 11% | 73% | 90.7% | 42% | 0% | 0% | 0% | 27% |
